Laboratory results taken from PubChem BioAssay (EPA / NIEHS).
Values joined by “and” are separate entries in the source; they are usually repeats but may differ in a detail not shown here. Equal values may be shown once. Inconclusive results are not listed. The source holds several records for some structures; these can differ, active in one and inactive in another. Active and inactive are the calls of the source. Rule for the calls: active = hit-call score of the fitted dose curve at least 0.9, where 1 is the maximum; inconclusive = response in the unintended direction; inactive = score below 0.9.

Key:
[1] = biological target: human Constitutive Androstane Receptor (CAR), NR1I3 (gene 9970) (UniProt Q14994); experiment: NVS_NR_hCAR_Antagonist: NovaScreen (NVS) Nuclear Receptor Binding Assay for human Constitutive Androstane Receptor Antagonism (CAR) (AID 2283344)
Outline: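 Single 25 uM duplicate primary screen, with concentration-series follow-up on actives. Cell-free binding format run in antagonist mode, TR-FRET signal taken 1 h post-dose; activity is signal loss relative to DMSO.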

[2] = biological target: bovine Estrogen Receptor (ER), ESR1 (gene 407238) (UniProt P49884); experiment: NVS_NR_bER: NovaScreen (NVS) Nuclear Receptor Binding Assay for bovine Estrogen Receptor (ER) (AID 2283345);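 note: actives lower the bound radioligand count which means they displace the ER ligand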
Outline: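 Displacement of a radioligand from estrogen receptor in bovine uterine membrane preparations; scintillation signal taken at 18 hours, DMSO as baseline. Single-concentration duplicates (25 uM) preceded concentration-response follow-up of actives.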

[3] = biological target: Estrogen receptor (Homo sapiens) (UniProt P03372); experiment: OT_ER_ERaERa_1440: Odyssey Thera (OT) 24-hour HEK293T Protein-Complementation Assay for Estrogen Receptor-alpha/-alpha Homodimer (AID 2283349);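 note: hits raise fluorescence above DMSO for agonists and antagonists alike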
Outline: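 Cells (HEK293T) carrying the fragment-tagged ERα LBD (aa 310-547) pair are treated with chemical for 24 hours. Nuclear and/or cytoplasmic fluorescence is then quantified on a laser scanning cytometer. Activity is scored as signal gain against DMSO.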

[4] = biological target: Estrogen receptor (Homo sapiens) (UniProt P03372); experiment: OT_ER_ERaERa_0480: Odyssey Thera (OT) 8-hour HEK293T Protein-Complementation Assay for Estrogen Receptor-alpha/-alpha Homodimer (AID 2283351);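 note: rise in fluorescence from reassembled reporter fragments on ERα LBD homodimer in nucleus or whole cell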
Outline: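 Measures ERα LBD (aa 310-547) homodimer complementation in stably transfected HEK293T at 8 h post-dose, with fluorescence intensity quantified on a laser scanning cytometer relative to DMSO controls.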

[5] = biological target: Estrogen receptor (Homo sapiens) + Estrogen receptor beta (Homo sapiens) (UniProt P03372+Q92731); experiment: OT_ER_ERaERb_0480: Odyssey Thera (OT) 8-hour HEK293T Protein-Complementation Assay for Estrogen Receptor-alpha/-beta Heterodimer (AID 2283352)
Outline: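 Fluorescence increase from reconstituted reporter fragments, quantified by laser scanning cytometer, reflects ER-alpha/ER-beta heterodimer formation in human HEK293T cells. Exposure 8 h; positive-direction fitting against DMSO vehicle.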

[6] = biological target: chimpanzee Androgen Receptor (AR), AR (gene 747460) (UniProt O97775); experiment: NVS_NR_cAR: NovaScreen (NVS) Nuclear Receptor Binding Assay for chimpanzee Androgen Receptor (AR) (AID 2283346);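 note: radioligand displacement from AR measured by scintillation counting in a cell-free assay; a loss of bound radioligand signal versus DMSO counts as binding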
Outline: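 Radioligand binding to chimpanzee AR expressed in Sf9/Sf21 cells, cell-free, measured 72 h after dosing by lysate-based scintillation counting. Loss of signal vs DMSO; initial duplicate screen at 25 uM, actives retested in concentration series.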

[7] = biological target: Estrogen receptor (Homo sapiens) (UniProt P03372); experiment: NVS_NR_hER: NovaScreen (NVS) Nuclear Receptor Binding Assay for human Estrogen Receptor (ER) (AID 2283348)
Outline: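 MCF7-derived receptor extract, radiolabelled ligand, competitive displacement. Read: scintillation counts at 18 h. DMSO = negative control/baseline. Primary 25 uM duplicate; follow-up concentration–response.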

[8] = biological target: Bile acid receptor (Homo sapiens) (UniProt Q96RI1); experiment: NVS_NR_hFXR_Antagonist: NovaScreen (NVS) Nuclear Receptor Binding Assay for human Farnesoid X Receptor Antagonism (FXR) (AID 2283350)
Outline: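 Antagonist-format time-resolved FRET binding assay with extracted human receptor protein, read 1 hour after compound addition. Compounds first screened at 25 uM in duplicate, then actives tested in concentration series, with loss of signal relative to DMSO.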

[9] = biological target: Bile acid receptor (Homo sapiens) (UniProt Q96RI1); experiment: NVS_NR_hFXR_Agonist: NovaScreen (NVS) Nuclear Receptor Binding Assay for human Farnesoid X Receptor Agonism (FXR) (AID 2283347)
Outline: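 Agonist-mode FXR assay read by time-resolved FRET 1 h after compound addition, using isolated human receptor protein without cells. Duplicate 25 uM single-point primary screen, concentration series for confirmed actives; DMSO as baseline.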

Measured: AC50

Sequence of Estrogen receptor (Homo sapiens) + Estrogen receptor beta (Homo sapiens) (P03372 whole entry, looked up, the tested form may be a part): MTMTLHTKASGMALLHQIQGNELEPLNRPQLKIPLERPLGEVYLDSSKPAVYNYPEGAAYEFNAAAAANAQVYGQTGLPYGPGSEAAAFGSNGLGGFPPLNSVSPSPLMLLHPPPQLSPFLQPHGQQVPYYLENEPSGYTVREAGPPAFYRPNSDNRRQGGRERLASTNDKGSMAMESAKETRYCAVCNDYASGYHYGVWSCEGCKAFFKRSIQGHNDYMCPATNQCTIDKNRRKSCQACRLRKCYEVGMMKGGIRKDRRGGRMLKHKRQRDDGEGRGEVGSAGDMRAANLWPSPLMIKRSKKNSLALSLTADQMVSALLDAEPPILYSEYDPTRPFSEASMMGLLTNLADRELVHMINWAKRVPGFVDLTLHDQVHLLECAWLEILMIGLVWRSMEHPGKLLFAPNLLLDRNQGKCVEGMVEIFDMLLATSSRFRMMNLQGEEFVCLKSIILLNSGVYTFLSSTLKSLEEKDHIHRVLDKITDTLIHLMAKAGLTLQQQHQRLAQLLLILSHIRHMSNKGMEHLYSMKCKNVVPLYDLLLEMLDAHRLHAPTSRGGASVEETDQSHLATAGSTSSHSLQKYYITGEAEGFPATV
Sequence of Estrogen receptor (Homo sapiens) + Estrogen receptor beta (Homo sapiens) (Q92731 whole entry, looked up, the tested form may be a part): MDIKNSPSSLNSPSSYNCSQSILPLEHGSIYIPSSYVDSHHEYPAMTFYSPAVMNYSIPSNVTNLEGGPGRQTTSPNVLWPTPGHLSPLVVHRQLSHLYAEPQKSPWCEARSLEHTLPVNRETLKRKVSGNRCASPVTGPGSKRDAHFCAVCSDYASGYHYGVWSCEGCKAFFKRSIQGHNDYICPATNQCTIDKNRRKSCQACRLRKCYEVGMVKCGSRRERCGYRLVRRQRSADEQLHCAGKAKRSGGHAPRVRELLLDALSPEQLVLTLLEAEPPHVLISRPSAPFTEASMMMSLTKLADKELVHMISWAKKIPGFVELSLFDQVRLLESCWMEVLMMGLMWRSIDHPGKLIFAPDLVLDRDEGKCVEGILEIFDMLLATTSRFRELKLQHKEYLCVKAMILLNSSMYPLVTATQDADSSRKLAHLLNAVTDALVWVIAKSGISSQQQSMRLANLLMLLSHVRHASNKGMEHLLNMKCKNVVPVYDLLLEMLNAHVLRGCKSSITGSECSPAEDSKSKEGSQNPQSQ
Sequence of Estrogen receptor (Homo sapiens) (P03372 whole entry, looked up, the tested form may be a part): as the sequence (P03372 whole entry, looked up, the tested form may be a part) above
Sequence of bovine Estrogen Receptor (ER), ESR1 (gene 407238) (P49884 whole entry, looked up): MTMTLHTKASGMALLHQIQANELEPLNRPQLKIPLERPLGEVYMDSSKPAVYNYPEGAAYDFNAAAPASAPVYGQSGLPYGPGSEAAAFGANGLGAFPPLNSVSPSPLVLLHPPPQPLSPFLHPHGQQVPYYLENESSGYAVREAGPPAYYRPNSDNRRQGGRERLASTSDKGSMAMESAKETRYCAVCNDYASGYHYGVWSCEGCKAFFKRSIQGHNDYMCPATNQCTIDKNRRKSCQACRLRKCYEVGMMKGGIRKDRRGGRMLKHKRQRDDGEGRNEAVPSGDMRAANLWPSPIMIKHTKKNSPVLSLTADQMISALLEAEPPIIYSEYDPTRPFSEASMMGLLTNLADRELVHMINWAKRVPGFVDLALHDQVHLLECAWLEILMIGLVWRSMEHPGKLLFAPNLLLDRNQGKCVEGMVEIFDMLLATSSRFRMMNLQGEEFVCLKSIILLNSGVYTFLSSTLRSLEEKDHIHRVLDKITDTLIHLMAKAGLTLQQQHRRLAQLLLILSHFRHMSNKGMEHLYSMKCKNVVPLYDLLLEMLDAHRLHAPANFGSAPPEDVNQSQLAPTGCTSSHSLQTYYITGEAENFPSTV
Sequence of Bile acid receptor (Homo sapiens) (Q96RI1 whole entry, looked up): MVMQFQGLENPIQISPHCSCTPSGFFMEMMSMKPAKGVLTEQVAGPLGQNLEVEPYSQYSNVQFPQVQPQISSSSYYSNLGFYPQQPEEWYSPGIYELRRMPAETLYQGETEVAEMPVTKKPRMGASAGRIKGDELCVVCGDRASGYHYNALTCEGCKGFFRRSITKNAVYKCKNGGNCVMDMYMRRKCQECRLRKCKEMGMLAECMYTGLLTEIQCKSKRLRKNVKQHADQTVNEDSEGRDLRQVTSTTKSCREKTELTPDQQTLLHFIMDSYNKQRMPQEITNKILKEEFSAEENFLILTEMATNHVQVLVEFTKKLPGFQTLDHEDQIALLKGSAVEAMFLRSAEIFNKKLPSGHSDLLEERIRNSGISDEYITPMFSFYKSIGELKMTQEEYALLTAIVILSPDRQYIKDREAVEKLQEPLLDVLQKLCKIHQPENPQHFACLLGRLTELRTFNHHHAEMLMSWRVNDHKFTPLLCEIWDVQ
Sequence of human Constitutive Androstane Receptor (CAR), NR1I3 (gene 9970) (Q14994 whole entry, looked up): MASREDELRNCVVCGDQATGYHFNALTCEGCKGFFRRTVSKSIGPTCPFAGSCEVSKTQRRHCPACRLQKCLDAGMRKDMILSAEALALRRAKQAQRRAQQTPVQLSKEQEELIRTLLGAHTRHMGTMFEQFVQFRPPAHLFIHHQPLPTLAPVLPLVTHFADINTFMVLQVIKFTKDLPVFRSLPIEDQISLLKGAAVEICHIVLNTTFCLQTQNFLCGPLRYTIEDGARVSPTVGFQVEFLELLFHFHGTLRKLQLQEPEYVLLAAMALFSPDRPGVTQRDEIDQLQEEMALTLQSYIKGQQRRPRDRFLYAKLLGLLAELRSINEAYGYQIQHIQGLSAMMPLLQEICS
Sequence of chimpanzee Androgen Receptor (AR), AR (gene 747460) (O97775 whole entry, looked up): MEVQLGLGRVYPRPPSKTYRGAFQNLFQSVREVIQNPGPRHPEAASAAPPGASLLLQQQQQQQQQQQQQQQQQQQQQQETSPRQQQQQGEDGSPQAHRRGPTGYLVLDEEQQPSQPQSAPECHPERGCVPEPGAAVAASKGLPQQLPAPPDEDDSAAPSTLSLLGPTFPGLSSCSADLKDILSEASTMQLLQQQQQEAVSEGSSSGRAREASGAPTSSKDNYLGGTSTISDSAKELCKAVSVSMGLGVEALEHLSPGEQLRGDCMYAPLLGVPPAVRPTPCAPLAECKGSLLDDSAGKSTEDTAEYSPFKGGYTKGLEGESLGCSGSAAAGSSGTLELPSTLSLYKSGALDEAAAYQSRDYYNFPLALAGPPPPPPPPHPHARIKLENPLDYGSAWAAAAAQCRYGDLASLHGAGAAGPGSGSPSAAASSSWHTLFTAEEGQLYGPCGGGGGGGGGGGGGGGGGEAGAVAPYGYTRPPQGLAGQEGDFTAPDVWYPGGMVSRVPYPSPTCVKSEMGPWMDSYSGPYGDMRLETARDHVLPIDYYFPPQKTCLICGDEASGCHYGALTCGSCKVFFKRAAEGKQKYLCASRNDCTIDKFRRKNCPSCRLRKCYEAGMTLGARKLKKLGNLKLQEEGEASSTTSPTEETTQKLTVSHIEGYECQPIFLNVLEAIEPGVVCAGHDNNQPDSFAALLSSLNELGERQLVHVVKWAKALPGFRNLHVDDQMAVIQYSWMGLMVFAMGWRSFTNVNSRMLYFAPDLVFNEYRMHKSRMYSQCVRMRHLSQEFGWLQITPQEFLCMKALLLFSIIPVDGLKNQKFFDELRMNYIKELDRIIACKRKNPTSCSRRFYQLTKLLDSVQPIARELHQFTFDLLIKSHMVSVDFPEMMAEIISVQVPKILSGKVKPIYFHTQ

CCNc1nc(Cl)nc(NCC)n1
inactive: [1] | [2] | [3] | [4] | [5]

CON(C)C(=O)Nc1ccc(Cl)c(Cl)c1
active: [6] 15.3 µM
inactive: [1] | [7] | [3] | [4]

COc1ccc(C(c2ccc(OC)cc2)C(Cl)(Cl)Cl)cc1
active: [7] 4.64 µM and 5.49 µM and 13.9 µM | [3] 13.8 µM and 21.6 µM and 14.4 µM | [4] 13 µM and 12.5 µM and 10.8 µM | [5] 4.23 µM and 12.5 µM and 9.58 µM
inactive: [1] | [2] | [7] | [8]

COc1cnc(OC)n2nc(NS(=O)(=O)c3c(OCC(F)F)cccc3C(F)(F)F)nc12
inactive: [2] | [7] | [3] | [4] | [5]

CCCCNC(=O)n1c(NC(=O)OC)nc2ccccc21
inactive: [3] | [4] | [5]

CC(C)Oc1cc(-n2nc(C(C)(C)C)oc2=O)c(Cl)cc1Cl
inactive: [3] | [4] | [5]

COc1nc(NC(C)C)nc(NC(C)C)n1
inactive: [3] | [4] | [5]

Cc1cc(Cl)ccc1OCC(=O)O
inactive: [2] | [7] | [3] | [4]

CC1=C(C(=O)Nc2ccccc2)SCCO1
inactive: [3] | [5]

O=C(Nc1ccccc1)Nc1ccnc(Cl)c1
inactive: [3] | [4]

CC(C)(C)c1ccc(CSc2cnn(C(C)(C)C)c(=O)c2Cl)cc1
inactive: [3] | [4] | [5]

CCOc1cc(Oc2ccc(C(F)(F)F)cc2Cl)ccc1[N+](=O)[O-]
inactive: [3] | [4] | [5]

CCNc1nc(Cl)nc(NC(C)C)n1
inactive: [7] | [3] | [4] | [5]

CCc1nn(C)c(C(=O)NCc2ccc(C(C)(C)C)cc2)c1Cl
inactive: [9] | [3] | [4] | [5]

Cc1c(F)c(F)c(COC(=O)C2C(/C=C(\Cl)C(F)(F)F)C2(C)C)c(F)c1F (configuration not stated)
inactive: [2] | [7] | [3] | [4] | [5]

CC(C)C1(C)N=C(c2nc3ccccc3cc2C(=O)O)NC1=O (configuration not stated)
inactive: [3] | [8] | [4] | [5]

Oc1ccccc1-c1ccccc1
active: [6] 11.2 µM and 25.5 µM | [5] 66 µM
inactive: [3] | [4] | [5]

N#Cc1nn(-c2c(Cl)cc(C(F)(F)F)cc2Cl)c(N)c1S(=O)C(F)(F)F (configuration not stated)
inactive: [9] | [3] | [4]

Fc1ccc(Oc2ccnc3cc(Cl)cc(Cl)c23)cc1
inactive: [3] | [4] | [5]

O=C(O)c1nc(Cl)ccc1Cl
inactive: [3] | [4]

COc1nc(C)nc(NC(=O)NS(=O)(=O)c2ccccc2Cl)n1
inactive: [2] | [7]

C=CC1(C)OC(=O)N(c2cc(Cl)cc(Cl)c2)C1=O (configuration not stated)
not listed: [1] | [8] | [9]
inactive: all other assays above

COC(=O)C=C(C)OP(=O)(OC)OC
inactive: [3] | [4] | [5]

CCOC(=O)C(Cl)Cc1cc(-n2nc(C)n(C(F)F)c2=O)c(F)cc1Cl (configuration not stated)
inactive: [3] | [4]

COP(=S)(OC)Oc1nc(Cl)c(Cl)cc1Cl
inactive: [9] | [7] | [3] | [4] | [5]

C=CCC1=C(C)[C@@H](OC(=O)[C@@H]2[C@@H](C=C(C)C)C2(C)C)CC1=O
inactive: [3] | [4]

CC(Oc1ccc(Cl)cc1Cl)C(=O)O (configuration not stated)
inactive: [7] | [3] | [4]

COC(=O)N(OC)c1ccccc1COc1ccn(-c2ccc(Cl)cc2)n1
inactive: [1] | [3] | [4] | [5]

CNC(=S)S
inactive: [1] | [3] | [4] | [5]
